Bioassay records as filed in PubChem BioAssay.
KDM5B inhibitor = inhibitors of human KDM5B histone demethylase | Potency, µM (top dose mostly 57.7 µM), usual class: inhibitors | Q9UGL1 | 220,000 compounds, 2.6% hits | KDM5B demethylase, FDH-coupled NADH fluorescence (FDH is formaldehyde dehydrogenase); active means well fitted inhibition curve with a large enough effect; further: 0% is about no effect; nearly all actives have a fitted effect of over 70% in size
Target sequence (Q9UGL1 whole entry, looked up): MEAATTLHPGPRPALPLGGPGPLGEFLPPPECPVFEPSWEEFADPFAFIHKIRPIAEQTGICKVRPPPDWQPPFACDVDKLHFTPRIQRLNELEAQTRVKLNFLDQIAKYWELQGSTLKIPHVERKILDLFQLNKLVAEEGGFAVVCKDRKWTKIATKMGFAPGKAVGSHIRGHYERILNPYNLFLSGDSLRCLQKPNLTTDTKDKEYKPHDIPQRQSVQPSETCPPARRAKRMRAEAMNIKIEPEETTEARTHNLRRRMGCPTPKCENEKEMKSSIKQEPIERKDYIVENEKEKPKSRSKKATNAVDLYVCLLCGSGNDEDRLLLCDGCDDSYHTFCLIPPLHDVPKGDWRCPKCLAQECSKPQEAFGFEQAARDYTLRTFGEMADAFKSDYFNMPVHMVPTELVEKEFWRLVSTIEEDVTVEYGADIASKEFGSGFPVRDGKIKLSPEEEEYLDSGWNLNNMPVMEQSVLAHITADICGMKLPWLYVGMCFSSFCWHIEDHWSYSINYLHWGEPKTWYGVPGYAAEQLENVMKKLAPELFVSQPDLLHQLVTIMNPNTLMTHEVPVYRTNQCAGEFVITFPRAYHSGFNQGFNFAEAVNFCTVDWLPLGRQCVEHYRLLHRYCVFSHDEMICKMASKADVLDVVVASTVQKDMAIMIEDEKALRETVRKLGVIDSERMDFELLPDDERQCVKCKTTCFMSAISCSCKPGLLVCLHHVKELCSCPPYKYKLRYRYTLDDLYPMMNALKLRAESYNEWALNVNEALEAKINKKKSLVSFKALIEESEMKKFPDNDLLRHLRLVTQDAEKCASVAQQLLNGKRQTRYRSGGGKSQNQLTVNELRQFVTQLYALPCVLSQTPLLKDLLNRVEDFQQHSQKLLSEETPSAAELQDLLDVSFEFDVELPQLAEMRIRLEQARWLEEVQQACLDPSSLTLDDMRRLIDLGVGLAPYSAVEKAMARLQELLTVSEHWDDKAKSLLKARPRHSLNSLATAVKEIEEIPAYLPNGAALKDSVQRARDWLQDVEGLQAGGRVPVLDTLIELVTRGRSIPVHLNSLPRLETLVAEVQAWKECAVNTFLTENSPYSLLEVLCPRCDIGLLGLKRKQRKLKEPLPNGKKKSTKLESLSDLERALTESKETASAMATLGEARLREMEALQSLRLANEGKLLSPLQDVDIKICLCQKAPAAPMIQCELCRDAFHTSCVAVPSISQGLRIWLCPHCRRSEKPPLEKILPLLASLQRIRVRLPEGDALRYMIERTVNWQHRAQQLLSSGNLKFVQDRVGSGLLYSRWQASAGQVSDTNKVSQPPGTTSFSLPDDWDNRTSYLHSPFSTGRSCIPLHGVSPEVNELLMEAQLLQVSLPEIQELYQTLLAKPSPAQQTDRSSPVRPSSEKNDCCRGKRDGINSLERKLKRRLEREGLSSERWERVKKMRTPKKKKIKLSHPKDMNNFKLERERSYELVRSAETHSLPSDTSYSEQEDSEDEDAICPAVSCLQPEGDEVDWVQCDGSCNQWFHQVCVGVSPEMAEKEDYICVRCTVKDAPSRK
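Coupled FDH/NAD⁺ fluorescence readout. KDM5BΔAP 200 nM final; compound titration, 10 min RT preincubation; substrate mix 12.5 µM H3K4me3, 25 µM 2-OG, 50 µM Fe(II), 100 µM ascorbate, 0.25 mM NAD⁺, 0.25 U/mL FDH; ΔRFU over 30 min.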
* marks the source's active call; other numbers are inactive results; i = inactive. Only a selection was taken, and hits are over-represented in it overall. Potency means the concentration at half of the fitted maximal effect.

SMILES | KDM5B inhibitor
COCCOc1cc(NC(=O)c2nn(C)c(=O)c3ccccc23)ccc1OC | i
COc1ccc(OC)c(CN2CCNc3cnc(Nc4ccccc4)cc3C2)c1 | 35µM*
CCc1ccc(NC(=O)Cc2nc(-c3c[nH]c(C(=O)N4CCCC4)c3)cs2)cc1 | i
CCOc1ccc(C2Cn3nnc(-c4nc(-c5ccccc5Br)no4)c3CO2)cc1 (stereo not drawn) | 22µM*
COc1ccc(NC(=O)c2cnc3n[nH]c(-c4ccc(OC)cc4C)c3n2)cc1 | i
CC1(COc2ccccc2)COc2ccc(C(=O)NCCc3ccccn3)cc2N1 (stereo not drawn) | 32µM*
CCCCNC(=O)c1cc(-c2ccc3c(c2)OCO3)on1 | i
O=C(O)[C@@H]1CN(Cc2ccccc2)C[C@@H]1C(=O)N1CCOCC1 | i
CN(C)S(=O)(=O)c1ccccc1CNS(=O)(=O)c1ccc2c(c1)CCCC2 | i
O=C(N[C@H](Cc1ccccn1)C1CC(O)C1)c1cccc2c1NCCC2 (stereo partly drawn) | 32µM*
c1csc(-c2ccnc3nc(C4CCC4)nn23)c1 | i
C[S+](=O)([O-])N1CC2ON=C(C(=O)NCc3cccnc3)C2C1 (stereo not drawn) | i
CC(C)(C)c1ccc2cc(C(=O)N3CCCC3)[nH]c2c1 | i
Cc1ccc(OCC(=O)NCCC2CCN(C(=O)Nc3ccccc3F)CC2)cc1 | i
COc1ccc(CN2CCOc3nc(-c4cc(F)cc(F)c4)ncc3C2=O)cc1 | i
CCN(CC)Cc1cnc2c(C(=O)N3CCCC(COC)C3)cnn2c1 (stereo not drawn) | i
CCc1noc(-c2ccn3c(CNC(=O)Cc4cccc(F)c4)nnc3c2)n1 | i
CCCNC(=O)CSc1cc(C)c2cc(C)cc(C)c2n1 | i
O=C(c1cc(-c2ccc(F)cc2)nc2ccccc12)N1CCC(c2nc(C3CCOCC3)no2)C1 (stereo not drawn) | 28µM*
CCNC(=O)C1(CCO)CCN(Cc2ccccc2)C1 (stereo not drawn) | i
Cc1ccc(-n2c(C3CCN(C(=O)c4n[nH]c5c4CCCC5)CC3)n[nH]c2=O)cc1 | i
CCc1cccc(NC(=O)Cn2c(=O)c(-c3noc(C)n3)c3n(c2=O)CCCCC3)c1 | i
COC(=O)CCC(C)C1CCC2C3CCC4C[C@H](OC(=O)c5ccccc5)CCC4(C)C3CC(=O)C12C (stereo partly drawn) | i
Cc1ccc(C(C)NC(=O)C2(c3cccc(F)c3)CCOCC2)s1 (stereo not drawn) | i
Cc1ccc(CCN2CCCC3(Cc4ccccc4CN([S+](C)(=O)[O-])C3)C2)cc1 (stereo not drawn) | i
SMILES | KDM5B inhibitor
Cc1ccc(-c2cc(C(=O)NC3CCCCC3)c3ccccc3n2)cc1 | i
Oc1ccccc1CN1CCNc2cnc(Nc3ccccc3)cc2C1 | 22µM*
CCOC(=O)Cc1ccc(NC(=O)Nc2nnc(N(C)Cc3ccccc3)s2)cc1 | i
Nc1ccc(/C=C/c2ccc([N+](=O)[O-])cc2)cc1 | i
COc1cc(C(=O)N2CC[C@@]3(O)CCN(S(C)(=O)=O)C[C@H]3C2)ccn1 | i
COc1ccc(NC(=O)Cn2nc3c(cc2=O)CCCCC3)cn1 | i
O=C(O)CCc1ccc(S(=O)(=O)NCCc2ccc(Cl)cc2)cc1 | i
Clc1ccccc1CN1CCN(c2ncnc3nc[nH]c23)CC1 | i
O=C1Nc2ccccc2CN(CC2CCCC2)C12CCNC2 (stereo not drawn) | 89µM*
Cc1cc(C)c([S+](=O)([O-])c2nnn3c2nc(NC2CC2)c2ccccc23)c(C)c1 | i
CCOC(=O)N1CCN(c2ccc(C(=O)O)cc2NS(=O)(=O)c2ccc(OC)c(Cl)c2)CC1 | i
CC(=O)Nc1ccc(C2(C(=O)NCc3ccc(C)o3)CCC2)cc1 | i
Cc1ccccc1C(=O)/C=C/c1cccnc1 | i
Cc1ccccc1CC(=O)NCC(C)C | i
COc1ccc2[nH]cc(C(C(=O)O)N3CCN(Cc4cccnc4)CC3)c2c1 (stereo not drawn) | i
CN(C)[C@H]1CCCCN(C(=O)CCc2ccc(-c3ccc(Cl)cc3)[nH]2)C1 | 32µM*
CCCc1noc(C(C)Nc2ccc(N3CCCC3=O)c(Cl)c2)n1 (stereo not drawn) | i
Cc1cc(CNC(=O)C2CCCN2C(=O)OC(C)(C)C)ccc1F (stereo not drawn) | i
CC(NC(=O)CCc1ccccc1)C(=O)N1CCN(c2ccccn2)CC1 (stereo not drawn) | 25µM*
CN1C(=O)Cc2cc(C(=O)NCc3cccnc3)ccc21 | i
CC1Oc2ccc(NC(=O)Cc3ccc(F)cc3)cc2CN(Cc2ccc(Cl)cc2)C1=O (stereo not drawn) | i
CN(Cc1ccccc1Cl)C(=O)c1ccccc1O | i
Cc1nc2ncccn2c1C(=O)N[C@H]1CCOC[C@H]1C1CCOCC1 | 28µM*
CN1[C@@H](CCC(=O)N2CCN(c3ccccc3)CC2)CNC(=O)[C@@H]2[C@H]1CCN2CC(C)(C)C | i
CCc1ccc(CN2CCC(Oc3ccc(C(=O)NCCOC)cc3Cl)CC2)o1 | i
SMILES | KDM5B inhibitor
Cc1ccc(CC(=O)NCCc2ccccn2)cc1 | i
O=C1c2cnc(-c3cc(F)cc(F)c3)nc2OCCN1Cc1ccc(F)cc1F | i
Cc1cccc(OCC2(CNC(=O)c3cccc(F)c3)C[C@@H](O)[C@@H](O)C2)n1 (stereo partly drawn) | i
c1csc(CN2Cc3[nH]cnc3C[C@H]2c2nc(-c3ccncc3)no2)c1 | 28µM*
COc1cccc(CN2C[C@@H](CO)[C@H](C3CCN(C(C)=O)CC3)C2)c1 | i
CC(C)n1nc(C(=O)NCCCN2CCCC2=O)c2ccccc2c1=O | i
Cc1ccc(NC(=O)N2Cc3[nH]cnc3C[C@H]2c2nc(-c3ccc(C)cc3)no2)cc1 | i
Fc1ccc(CSc2nc(-c3ccccc3)cc(C(F)(F)F)n2)cc1 | i
COCCNc1ncccc1-c1noc([C@@H]2CCCN2CC(C)(C)C)n1 | 35µM*
CC(=O)c1cn(CC(=O)Nc2ccncc2)c2ccccc12 | i
Cc1c(-c2ccc(F)cc2)[n+](=O)c(-c2ccc(Cl)cc2)c(C)n1[O-] | i
Cc1ccc(S(=O)(=O)NC[C@H]2O[C@@H](CC(=O)N3CCN(c4ccc(F)cc4)CC3)[C@H](O)[C@@H]2O)cc1 | i
Cn1cccc1CN1CCC2(CC1)CC(=O)c1ccc(Cl)cc1O2 | i
O=c1oc(-c2ccc(F)cc2)nn1CC(O)COc1ccc(Br)cc1 (stereo not drawn) | i
O=C(c1cccc(Cl)c1)N1CCCN(c2nc3ncccc3o2)CC1 | i
CSCc1noc(CNC(=O)CC(c2ccccc2)c2ccccc2Cl)n1 (stereo not drawn) | i
O=C(CCc1ccccc1)NCc1nnc2c(-c3nc(C4CC4)no3)cccn12 | 28µM*
CCCCC(CC)C(=O)Nc1ccccc1F (stereo not drawn) | i
O=C1CC2(CCN(C(=O)c3ccc4c(c3)OCO4)CC2)Oc2ccccc21 | 25µM*
N#Cc1cccc(NC(=O)O[C@@H]2CO[C@H]3[C@@H]2OC[C@@H]3n2nnnc2SC2CCCC2)c1 | i
COc1ccc(Cl)cc1NC(=O)N1CCN(c2ccc(=O)n(-c3ccc(C)c(C)c3)n2)CC1 | i
COC[C@@H]1CN(Cc2cnn(C)c2)C[C@H]1C(=O)N(C)C | i
Cc1cccc(CN2CCCC(O)(CNCc3ncccc3C)C2=O)c1 (stereo not drawn) | 28µM*
COc1ccc(C(O)c2nccn2Cc2ccccc2)c(OC)c1 (stereo not drawn) | i
COCCOc1nc2c(c(=O)n(C)c(=O)n2C)n1Cc1ccc(C)cc1 | i
COc1ccc(CN(Cc2cccc(C#N)c2)C2CC2)cc1 | i
CCOC(=O)C1=C(CNCc2ccccc2)NC(=O)NC1c1ccccc1 (stereo not drawn) | i
